Screens: PubChem, Bradner/Qi Labs at DFCI
Only a selection was taken, and hits are over-represented in it overall.
CBX7 AlphaScr – CBX7 chromodomain binding inhibitors, primary screen, biochemical, AlphaScreen | hit rate 1.1% among 66,000 | AlphaScreen His6-CBX7 / biotin-H3K27me3 peptide binding; hits give low values | Chromobox protein homolog 7 (Homo sapiens), O95931 | normalised signal (fraction of DMSO) (no concentration beside the values); in the data active means normalised signal below about 0.5
Target sequence (O95931 whole entry, looked up): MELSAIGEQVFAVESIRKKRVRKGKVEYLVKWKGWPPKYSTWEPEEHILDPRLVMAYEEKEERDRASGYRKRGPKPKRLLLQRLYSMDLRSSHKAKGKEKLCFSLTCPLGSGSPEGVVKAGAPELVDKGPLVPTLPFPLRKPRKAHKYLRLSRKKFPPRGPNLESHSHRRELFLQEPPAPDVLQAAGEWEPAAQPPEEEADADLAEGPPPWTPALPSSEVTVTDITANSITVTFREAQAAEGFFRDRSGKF
Numbers stand for hits; i = inactive.

SMILES	CBX7 AlphaScr
CCNc1ccc(Br)cc1-c1nc2ccccc2n(CC)c1=O	0.271
Cc1ccc(C(=O)c2oc3ccccc3c2NC(=O)C(C)Oc2cc(C)cc(C)c2)cc1 (stereo not given)	i
COc1ccc(-c2nc(C(=O)NC(C)CCc3ccccc3)c(C)o2)cc1OC (stereo not given)	i
CCCCSCCCNC(=O)C1CCCN(Cc2nc(-c3ccc(Cl)cc3)oc2C)C1 (stereo not given)	i
COc1ccccc1NC(=O)Cn1cc(S(=O)(=O)c2ccc(C)cc2)c(=O)c2cc(C)ccc21	i
CCCC1CCC(c2ccc(-c3noc(-c4c(-c5ccccc5Cl)noc4C)n3)cc2)CC1 (stereo not given)	i
O=C(CSc1nccn1-c1ccc(Cl)cc1)Nc1cccc(C(F)(F)F)c1	0.451
COc1ccc(NC(=O)c2c(NCc3cccnc3)sc3c2CCCC3)c(OC)c1	0.307
O=C(COc1ccc(Cl)cc1)NCc1nnc(SCC(=O)Nc2nccs2)o1	i
COc1ccc(CN2C(=O)c3cccnc3C2Nc2ccc(Br)cc2F)cc1 (stereo not given)	0.192
Cc1cccn2c(Nc3ccc4c(c3)OCCO4)c(-c3ccc(Cl)cc3)nc12	0.48
CCc1ccc(-c2nc(CSCC(=O)NC3CCCCCC3)c(C)o2)cc1	0.395
COc1ccc(S(=O)(=O)N2CCCCC2c2cccnc2)cc1 (stereo not given)	i
CC1(C)Cc2c(C#N)c(OCC(=O)c3ccccc3)nc(-c3ccco3)c2CO1	i
CCN(Cc1ccccc1)S(=O)(=O)c1ccc(C(=O)Nc2nnc(C)o2)cc1	0.00312
Cc1cccc(Nc2nc(-c3sc(N)nc3C)cs2)c1	0.483
Cc1ccc(Nc2c(-c3cccs3)nc3cc(C)ccn23)cc1	i
CCC(C)NC(=O)c1cc(-c2ccc(Br)cc2)on1 (stereo not given)	i
CC(C)(C)C(=O)N1CC(=O)Nc2ccc(Cl)cc2C1c1ccccc1 (stereo not given)	i
Oc1cccc2ccc(Oc3cccc4cccnc34)nc12	i
COc1ccc(Nc2c(-c3ccccn3)nc3ccc(C)cn23)cc1	0.0598
Cc1[nH]c2ccccc2c1CCNC(=O)c1ccccc1Br	i
O=C1c2ccccc2C(Nc2ccccn2)N1Cc1ccccc1 (stereo not given)	i
CCOC(=O)Cn1c(=O)c(-c2ccccc2NCc2ccccc2)nc2ccccc21	i
COc1ccccc1-c1cc(C(=O)NCCN2CCOCC2)c2ccccc2n1	i
SMILES	CBX7 AlphaScr
COc1ccccc1-n1c(/C=C/c2c(C)[nH]c3ccccc23)nc2ccccc2c1=O	i
COc1ccc(OC)c(NC(=O)c2c(NCc3cccnc3)sc3c2CCC(C)C3)c1 (stereo not given)	i
COc1ccc(OCc2cn3cccnc3n2)cc1	i
Cc1ccc(NC(=O)NCC2CCN(C(C)c3ccccc3)C2)cc1C (stereo not given)	i
CCOc1ccc(Nc2nc(-c3sc(NC(=O)CC)nc3C)cs2)cc1	0.43
O=C(CCCN1C(=O)c2cccnc2C1=O)Nc1ccccc1F	i
CCC(CO)NCC(O)Cn1c(C)c(C)c2ccccc21 (stereo not given)	i
CCc1cccc(C)c1NC(=O)CCCN1C(=O)c2cccnc2C1=O	i
Cc1cc(N2CCCCC2)nc2ccc(NC(=O)Cc3cccs3)cc12	i
CCOc1ccc(NC2c3ccccc3C(=O)N2c2cccnc2)cc1 (stereo not given)	i
O=C(Nc1ccc(Cc2ccncc2)cc1)c1ncn[nH]1	0.0584
COc1ccc(-n2c(C)nc3cc(C(=O)NCC4CCCO4)ccc32)cc1 (stereo not given)	i
CCCc1noc(-c2cc(-c3ccncc3)nc3ccccc23)n1	0.436
Cc1ccc(S(=O)(=O)NCC(NC(c2ccccc2)c2ccccc2)c2ccccc2)cc1 (stereo not given)	i
Oc1ccc(Nc2nc(-c3ccccc3Cl)nc3ccccc23)cc1	i
Clc1cccc(CN2CCN(Cc3cccnc3)CC2)c1	i
CC(=O)Nc1ccc(S(=O)(=O)Nc2ccc(S(=O)(=O)Nc3nccc(C)n3)cc2)cc1	i
CCc1ccc(NC(=O)CSc2nccn2-c2cccc(Cl)c2)cc1	0.431
O=C(Nc1ccc2oc(-c3cccnc3)nc2c1)c1ccc(-c2ccc(F)cc2)o1	i
COc1cccc(-c2cc(C(F)(F)F)n3nc(C(=O)O)cc3n2)c1	i
COc1ccc(C(=O)N2CCN(c3ccc4nnc(-c5ccccc5)n4n3)CC2)cc1OC	i
O=C1c2[nH]nc(-c3ccccc3)c2C(c2ccc(Cl)cc2)N1c1cccc(C(F)(F)F)c1 (stereo not given)	i
CCOC(=O)c1cnc2cc(Cl)c(OC)cc2c1Nc1cccc(OC)c1	i
Cc1cccc(-c2nc(CSCC(=O)NC3CC3)c(C)o2)c1	i
Cc1nc2c(C(=O)NC3CCCCCCC3)cnn2c(C)c1Cc1ccc(F)cc1	i
SMILES	CBX7 AlphaScr
Cc1nc2c(-c3ccccc3)c(C)nn2c(C)c1CCC(=O)Nc1ccc(CN2CCOCC2)cc1	i
CC(=O)N1CCc2ccc(S(=O)(=O)N3CCOCC3)cc21	i
O=C(O)CSc1nc(-c2ccccc2)cs1	i
COc1cc(S(=O)(=O)NCCc2c(C)[nH]c3ccc(C)cc23)ccc1Cl	0.429
O=C(CC1Sc2ccccc2NC1=O)Nc1cccc2ccccc12 (stereo not given)	i
CCc1ccc(NC(=O)Cn2nc(Cc3cccnc3)c3ccccc3c2=O)cc1	i
COc1ccc(Br)cc1CNC(=O)CCCc1cn(C)c2ccccc12	0.42
CCOC(=O)c1cnc2ccc(OC)cc2c1NC1CCCCC1	i
COc1ccc(C)cc1N(C)C(=O)Cn1nc(Cc2cccnc2)c2ccccc2c1=O	i
COc1ccc(S(=O)(=O)NCCc2c(C)[nH]c3ccc(C)cc23)cc1OC	i
FC(F)(F)c1cccc(Nc2c3c(nc4ccc(Cl)cc24)CCCC3)c1	i
Cc1ccc(-n2c3c(cc(C(=O)NC(C)c4ccccc4)c2=O)C(=O)CCC3)cc1 (stereo not given)	i
Cc1cc(C)cc(NC(=O)CSc2nccn2-c2ccccc2)c1	i
O=C1CC(c2ccccc2)C(C(=O)Nc2cccc(C(F)(F)F)c2)N1 (stereo not given)	i
Nc1nc(COc2cccc3cccnc23)nc(Nc2ccccc2)n1	i
CCCC(=O)Nc1ccc(Cl)c(-c2nc3ncccc3o2)c1	i
Cc1ccc2c(c1)Oc1cc([N+](=O)[O-])cc(Oc3ccccc3C)c1C(=O)N2	0.0485
COc1ccc(N2CC(C(=O)NCC3CCNCC3)CC2=O)cc1 (stereo not given)	i
CCOc1ccc(CCNC(=O)CCN2C(=O)c3ccccc3C2=O)cc1OCC	i
Cc1c(C(=O)Nc2cccc(Cl)c2)sc2ncn(CC(=O)N3CCCCC3C)c(=O)c12 (stereo not given)	i
Cc1ccc(-c2nc3ccccn3c2Nc2ccc3c(c2)OCCO3)cc1	i
Cc1cc(C)cc(Nc2cc(C(=O)NCc3cccs3)c3ccccc3n2)c1	i
Clc1ccccc1CCNc1ncnc2ccccc12	i
CCOc1ccc(NC(=O)c2cc3c(n(-c4ccccc4)c2=O)CCCC3=O)cc1	i
COc1ccc(-c2csc(Nc3cccc(C(F)(F)F)c3)n2)cc1F	i
CN1CCN(C2CC(=O)N(c3ccc(Br)cc3)C2=O)CC1 (stereo not given)	i
Brc1cccc(-c2nc3ccccn3c2Nc2ccc3c(c2)OCCO3)c1	0.44
CC(C)NC(=O)CCCN1C(=O)CSc2ncccc21	i
CCCCN(CC)S(=O)(=O)c1ccc(C(=O)Nc2nnc(-c3cccs3)o2)cc1	i
